Bioassay records: PubChem BioAssay, National Center for Advancing Translational Sciences (NCATS)
In the library only some 12% were active in any assay of this set; here they are far more common.
HP1b binding inh: HTS for Inhibitors of HP1-beta Chromodomain Interactions with Methylated Histone Tails. 390,000 compounds, 0.56% hits. AlphaScreen HP1-beta / biotin-H3K9me3 peptide binding. Chromobox protein homolog 1 (Homo sapiens), P83916. Potency, µM (doses to about 114 µM), for the others: top-dose activity change, negative = inhibition, most hits filed as inhibitors; further: potency means the concentration at half of the fitted maximal effect; nearly all actives have a fitted effect of over 70% in size
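HP1-beta protein (50 nM final) preincubated 30 min at room temperature with biotinylated H3(1-18)K9me3 peptide (50 nM) in PBS pH 7.4, 0.01% Tween-20, then compound added for 30 min. AlphaScreen streptavidin donor/nickel chelate acceptor beads (10 ug/mL final), 30 min dark, luminescence read.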
JMJD2A Tudor inh: qHTS Assay for Inhibitors of JMJD2A-Tudor Domain; Lysine-specific demethylase 4A (Homo sapiens), O75164; AlphaScreen JMJD2A-Tudor / H3K4me3 peptide binding; Potency, µM (highest dose often 114 µM), for inactives: top-dose activity change, negative = inhibition, usual class: inhibitors; 390,000 compounds, 4.4% hits; AID 504339, 2011; further: potency means the concentration at half of the fitted maximal effect; on the % scale 0 is the no-effect control and ±100 the full control effect; nearly all actives have a fitted effect of over 50% in size
PLK1 PBD inh: qHTS for Inhibitors of PLK1-PDB (polo-like kinase 1 - polo-box domain): Primary Screen; Serine/threonine-protein kinase PLK1 (Homo sapiens), P53350; Plk1 PBD binding of FITC phosphopeptide, fluorescence polarization; Potency, µM, for inactives: max response, negative = inhibition, usual class: inhibitors; 360,000 compounds, 2.8% hits; AID 720504, 2013; further: potency means the concentration at half of the fitted maximal effect; series mostly up to about 57 µM; on the % scale 0 is the no-effect control and ±100 the full control effect; nearly all actives have a fitted effect of over 65% in size
G9a block: qHTS Assay for Inhibitors of Histone Lysine Methyltransferase G9a | Histone-lysine N-methyltransferase EHMT2 (Homo sapiens), Q96KQ7 | G9a H3K9 monomethylation, AlphaScreen, 2 h | Potency, µM (titrated, usually from 102 µM), for the others: top-dose activity, negative = inhibition, hits mostly inhibitors | 350,000 compounds, 8.8% hits; further: potency means the concentration at half of the fitted maximal effect; on the % scale 0 is the no-effect control and ±100 the full control effect; nearly all actives have a fitted effect of over 75% in size
Target sequence (Q96KQ7 913-1193 limits assumed): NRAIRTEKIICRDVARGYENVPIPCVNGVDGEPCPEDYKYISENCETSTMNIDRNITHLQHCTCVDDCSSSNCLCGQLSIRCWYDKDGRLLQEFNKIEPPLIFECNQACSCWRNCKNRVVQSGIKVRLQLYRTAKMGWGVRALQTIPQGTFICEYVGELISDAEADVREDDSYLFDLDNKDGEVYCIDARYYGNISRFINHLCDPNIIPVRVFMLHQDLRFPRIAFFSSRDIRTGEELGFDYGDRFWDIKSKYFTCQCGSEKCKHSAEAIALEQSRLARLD
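Methyltransferase reactions run at room temperature for 2 h (20 nM enzyme, 500 nM biotin-H3K9 peptide, 20 uM SAM) after a 15 min compound preincubation; product detected by AlphaScreen beads and anti-H3K9me1 antibody.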
PI5P4K alpha inh: qHTS for Inhibitors of phosphatidylinositol 5-phosphate 4-kinase (PI5P4K) | Phosphatidylinositol 5-phosphate 4-kinase type-2 alpha (Homo sapiens), P48426 | PI5P4Kalpha enzyme, ADP-Glo luminescence, 60 min; hits give low values | max response, % | 330,000 compounds, 1.2% hits | AID 652105, 2013; active means max response of -50% or lower; inconclusive means between -30% and -50%; inactive means -30% or higher; further: value at the top dose of about 77 µM; on the % scale 0 is the no-effect control and ±100 the full control effect
Target sequence (P48426 whole entry, looked up): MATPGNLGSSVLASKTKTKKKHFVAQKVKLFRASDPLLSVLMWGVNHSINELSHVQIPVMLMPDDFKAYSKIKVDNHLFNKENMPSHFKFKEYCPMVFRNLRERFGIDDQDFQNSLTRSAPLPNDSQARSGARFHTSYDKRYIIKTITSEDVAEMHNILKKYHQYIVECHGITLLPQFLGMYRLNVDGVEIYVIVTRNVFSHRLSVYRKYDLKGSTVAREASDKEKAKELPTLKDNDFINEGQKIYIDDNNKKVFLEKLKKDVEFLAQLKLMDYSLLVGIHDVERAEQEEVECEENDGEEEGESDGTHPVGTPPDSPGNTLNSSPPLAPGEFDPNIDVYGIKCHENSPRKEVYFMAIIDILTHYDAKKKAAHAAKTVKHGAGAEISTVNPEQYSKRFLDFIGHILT
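qHTS, 1536-well: enzyme/substrate mix, compound by pin tool, 5 microM ATP final; RT 60 min; ADP-Glo reagents 1 (45 min) then 2 (30 min); luminescence.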
BAZ2B block: qHTS Assay for Inhibitors of BAZ2B. Bromodomain adjacent to zinc finger domain protein 2B (Homo sapiens), Q9UIF8. AlphaScreen BAZ2B-H3K14Ac peptide displacement. Potency, µM (series often up to 114 µM), for inactives: at the highest dose activity change, negative = inhibition, usual class: inhibitors. 360,000 compounds, 4.4% hits; further: potency means the concentration at half of the fitted maximal effect; on the % scale 0 is the no-effect control and ±100 the full control effect; nearly all actives have a fitted effect of over 60% in size
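BAZ2B (50 nM) with biotin-H3(5-23)K14Ac peptide (50 nM) in PBS pH 7.4, 0.01% Tween-20, preformed 30 min, then compound 30 min at room temperature; top concentration 110uM. AlphaScreen streptavidin donor/nickel chelate acceptor beads (10 ug/mL final), 20 min dark, signal read.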
Starred values were filed as active, the others as inactive; ? = inconclusive; . = not tested or not shown; [ ] = remark or other dose. Unless noted, the call rests on the fitted dose curve; in most records, active means well fitted curve in the direction sought with a large enough effect; inconclusive means small, poorly fitted or top-dose-only effect, or another doubt; inactive means no such curve, though single readings can be large; an effect the other way counts as inactive or inconclusive.

SMILES	HP1b binding inh	JMJD2A Tudor inh	PLK1 PBD inh	G9a block	PI5P4K alpha inh	BAZ2B block
Fc1cccc(COc2ccccc2CNc2ccccc2)c1	-50%	21%	-7%	64%[59 µM]	-3	35%
Cc1ccc(C(O)c2ncc(-c3ccc(C(F)(F)F)cc3)[nH]2)cc1F (centres undefined)	.	.	0%	.	7	.
O=C(Cn1ccc2cc(S(=O)(=O)N3CCCCCC3)ccc21)NCc1ccccc1Cl	15%	-12%	.	-22%[59 µM]	.	-11%
O=C1N=c2ccccc2=C1c1sc(Nc2cccc(O)c2)nc1O	-15%	?	-10%	?	?	56µM*
CCOc1ccccc1NC(=O)CSc1nnc(-c2ccco2)n1Cc1ccco1	7%	-34%	-10%	18µM*	.	?
CSCCC(NC(=O)c1ccccc1Cl)C(=O)N1CCCCCCC1 (centres undefined)	31%	2%	-4%	16%[12.7 µM]	3	7%
O=C(Nc1cccc(C(=O)O)c1)/C(=C/c1cccc([N+](=O)[O-])c1)NC(=O)c1cccc(Br)c1	21%	-23%	-3%	.	-1	.
Cc1ccccc1Cn1c2ccccc2c2cnn(CC(=O)NCCCc3ccccc3)c(=O)c21	43%	-8%	.	-2%[59 µM]	.	-1%
C#CCOCCOCCOCCNc1nc(N2CCN(C(=O)Cn3cc(CCCN=C(N)N)nn3)CC2)nc(N2CCN(C(=O)[C@H]([C@@H](C)CC)n3cc(CCCCN)nn3)CC2)n1	34%	-5%	-5%	?	-9	7%
COc1ccccc1N1CCN(C(=O)C(C)CS(=O)(=O)c2ccc3c(c2)NC(=O)CS3)CC1 (centres undefined)	38%	21%	-2%	?	-11	56µM*
Cc1cccc(NC(=O)CCCN=C2NS(=O)(=O)c3ccccc32)c1C	15%	-5%	-15%	10%[59 µM]	2	-4%
Cc1ccc(NNC(=O)c2ccno2)cc1Cl	28%	-22%	-10%	8.9µM*	0	-31%
CCOc1ccccc1-c1ccc(C(=O)NCc2ccccc2)o1	-6%	?	-5%	50µM*	-2	?
CCOc1ccc(Cl)cc1S(=O)(=O)N1CCC(C(=O)NCC2CCCO2)CC1 (centres undefined)	-1%	-3%	-26%	4%	0	5%
CN(C)S(=O)(=O)c1cccc(NC(=S)NCc2ccco2)c1	18%	-34%	6%	45µM*	-2	.
COc1ccc(C(=S)N2CCOCC2)cc1OC(=O)c1cc([N+](=O)[O-])c(C)c([N+](=O)[O-])c1	-36%	?	?	?	-19	-39%
COc1nccnc1NS(=O)(=O)c1ccc(NC(=S)NC(=O)c2ccccc2)cc1	-16%	?	-7%	40µM*	-2	?
COc1ccc(N(C)S(=O)(=O)c2cccc(C(=O)NC3=NCCS3)c2)cc1	17%	-14%	-10%	71µM*	-4	13%
COc1ccc(N2C(=O)NC(NC(=O)c3cccnc3)(C(F)(F)F)C2=O)cc1 (centres undefined)	23%	-14%	2%	-20%	10	-21%
O=C(OCC#CCSc1nnc(-c2cccc3ncccc23)o1)c1ccc(F)cc1	.	-11%	.	.	.	.
O=C1CC(c2ccc(Cl)cc2)n2nc(N3C(=O)c4ccccc4C3=O)nc2N1 (centres undefined)	25%	?	-4%	-33%[59 µM]	6	79µM*
CCC(CC)C(C(=O)NCc1ccccc1)N1CCN(c2cccc(C)c2C)CC1 (centres undefined)	.	.	2%	.	7	.
CC1CCN(C(=S)c2cn(Cc3ccccc3F)c3ccccc23)CC1	?	?	?	-8%[59 µM]	4	?
CN1C(=O)N(CC(=O)Nc2cccc(S(=O)(=O)N(C)c3ccccc3)c2)C(=O)C12CCCCC2	3%	-28%	-6%	56µM*	-7	5%
CCOc1ccc(N=Nc2ccc(O)c3ncccc23)cc1	-8%	?	-4%	40µM*	0	?
SMILES	HP1b binding inh	JMJD2A Tudor inh	PLK1 PBD inh	G9a block	PI5P4K alpha inh	BAZ2B block
O=C(Nc1ccc(N2CCOCC2)c(Cl)c1)c1ncn[nH]1	28%	56µM*	-3%	-11%[59 µM]	-8	18µM*
Cc1ccc(C(=O)/C=C/c2cn(CC(O)CN3CCc4ccccc43)c3ccccc23)cc1 (centres undefined)	-21%	25µM*	.	13µM*	.	?
CC1(C)CC(=O)c2sc(NC(=O)CN3CCCCC3)nc2C1	15%	?	-1%	14µM*	2	.
COc1ccc(-c2nn(-c3ccccc3)cc2/C=C2/SC(=S)N(CCC(=O)O)C2=O)c(C)c1	?	25µM*	12µM*	40µM*	-8	50µM*
O=C(Nc1ccc2oc(-c3ccc4ccccc4c3)nc2c1)c1cc(Cl)ccc1Cl	38%	13%	.	-43%[59 µM]	.	5%
O=C(NC(=S)Nc1ccccc1N1CCCC1)c1ccco1	?	?	?	.	-7	40µM*
O=C(CN1C(=O)c2ccc([N+](=O)[O-])cc2C1=O)NC1CCCCCC1	23%	-15%	-7%	?	4	10%
CS(=O)(=O)c1ccc(C(=O)OCC(=O)Nc2ccc(OC(F)(F)F)cc2)cc1[N+](=O)[O-]	46%	-13%	.	.	.	.
COc1cc2ccccc2cc1C(=O)N1CCCC(C(F)(F)F)C1 (centres undefined)	?	-6%	-11%	-1%[12.7 µM]	6	51%
Cc1ccc(CNC(=O)c2nnn(Cc3ccc(F)cc3)c2N)cc1	-5%	-13%	.	-23%[59 µM]	.	-21%
CC(=O)Nc1ccc(SCC(=O)Nc2cc(C)on2)cc1	46%	0%	24µM*	45µM*	7	5%
COc1cccc(CNC(=O)Cn2c(=O)nc(-c3ccccc3F)c3cc(Cl)ccc32)c1	27%	-2%	.	1%[12.7 µM]	.	-12%
COc1cc(-c2noc(C3CC(=O)N(c4cc(C)ccc4C)C3)n2)cc(OC)c1OC (centres undefined)	17%	-19%	.	11%[59 µM]	.	-15%
Cc1ccc(CNC(=O)c2c(C)oc3nc(C)nc(N4CCOCC4)c23)cc1	13%	-14%	.	3%[59 µM]	.	7%[57.1 µM]
CCn1c(/C=C/Nc2ccccc2)[n+](CC)c2ccc(Cl)cc21	7%	-23%	-7%	45µM*	0	3%
CC(C)C(=O)NN(C(=O)C(C)C)c1nc2ccccc2s1	28%	-1%	0%	12%	5	-3%
COc1cc(/C=N\Nc2nncn2N)ccc1OC(C)=O	41%	-8%	-7%	71µM*	-5	-15%
Cc1ccc(S(=O)(=O)NC(=O)c2ccc(-c3ccc(C)c4ccccc34)o2)cc1	-2%	45µM*	27µM*	50µM*	?	?
CCn1c(SCC(=O)Nc2cc(NC(C)=O)ccc2OC)nnc1-c1ccncc1	.	.	.	4%[59 µM]	.	11%
